PLC-beta3 inh = human PLC-beta3 inhibitors, primary screen, biochemical, fluorescence; 1-phosphatidylinositol 4,5-bisphosphate phosphodiesterase beta-3 (Homo sapiens), Q01970; AID 720704, 2013; inhibition, % at 12.2 µM; Purified PLC-beta3, fluorogenic substrate; 0.18% of 370,000 active; in the data active = inhibition above about 11%;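 also: 0% = median of compound wells on plate and 100% = full blocker control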
Yeast superoxide = reduction of superoxide in aged yeast, primary screen, HTS | superoxide response (% of plate mean), % at 10 µM | S. cerevisiae aged cells, superoxide DHE fluorescence; stronger effect = lower value | 0.18% of 330,000 active | AID 2690, 2010;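 active = superoxide response under a set limit, about three screen SD below normal, cut at about 65% in these data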;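 also: yeast aged for seven days with compound at 30 °C before DHE staining; 100% = average MFI of all compound-treated wells on the plate with controls excluded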
AHR act = AHR activators, primary screen, cell-based, luminescence, luciferase reporter, human; AID 2796, 2010; activation, % at 5 µM; 2.5% of 320,000 active; AHR-responsive luciferase reporter cells; in the data active = activation above about 47%;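 also: 0% = vehicle wells and 100% = reference agonist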
sPLA2-III inh = human group III sPLA2 inhibitors, primary screen, biochemical, QFRET, BODIPY PC-A2 liposome substrate; 0.56% of 370,000 active; QFRET BODIPY PC-A2 liposome hydrolysis, fluorescence; AID 743126, 2013; inhibition, % at 12.2 µM; Group 3 secretory phospholipase A2 (Homo sapiens), Q9NZ20;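 active = inhibition above mean plus 3 SD of compounds lying within the high and low control bounds, cut at about 19% in these data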;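 also: 0% = median of test compound wells and 100% = no enzyme DMSO wells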
Target sequence (Q9NZ20 whole entry, looked up): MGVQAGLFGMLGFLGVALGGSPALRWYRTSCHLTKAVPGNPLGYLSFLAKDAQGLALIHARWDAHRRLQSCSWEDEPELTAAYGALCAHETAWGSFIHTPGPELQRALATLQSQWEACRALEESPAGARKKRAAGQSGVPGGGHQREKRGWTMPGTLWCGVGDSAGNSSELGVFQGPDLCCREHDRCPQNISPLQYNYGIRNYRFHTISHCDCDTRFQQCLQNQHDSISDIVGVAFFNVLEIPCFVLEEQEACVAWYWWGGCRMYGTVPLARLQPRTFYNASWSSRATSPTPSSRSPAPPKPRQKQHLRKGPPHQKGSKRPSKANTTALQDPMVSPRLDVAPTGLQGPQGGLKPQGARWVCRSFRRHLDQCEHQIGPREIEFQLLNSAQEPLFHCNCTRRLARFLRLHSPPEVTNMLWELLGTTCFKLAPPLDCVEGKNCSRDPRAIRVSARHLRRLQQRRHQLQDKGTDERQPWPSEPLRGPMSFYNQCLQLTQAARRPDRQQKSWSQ
HIF act = HIF pathway transcriptional activators, primary screen, cell-based, U2OS HRE-luciferase, luminescence; U2OS HRE-luciferase reporter; normalized: DMSO 0%, desferrioxamine 100%; activation, % at 7.5 µM (by protocol); 0.32% of 300,000 active; AID 1910, 2009;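 active = mean activation of at least 10% of the iron chelator positive control signal, with at least half of replicates also reaching 10%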
PLCg1 inh = PLC-gamma1 enzyme inhibitors, primary screen, biochemical, fluorescence, purified enzyme. 1-phosphatidylinositol 4,5-bisphosphate phosphodiesterase gamma-1 (Homo sapiens), P19174. fluorogenic substrate. inhibition, % at 12.2 µM. 0.84% of 370,000 active; in the data active = inhibition above about 9.5%
An asterisk follows results filed as active; i = inactive; ? = inconclusive; / = no result given. Sampled rows, rich in hits. Any-hit rate of the full collection: about 3.9%.

SMILES	PLC-beta3 inh	Yeast superoxide	AHR act	sPLA2-III inh	HIF act	PLCg1 inh
CCOC(=O)c1c(NCc2ccccc2)n[nH]c1C	-1.0	108.5	47.7*	14.8	-0.4	5.2
Cc1cccc(-c2cc3nc(C)cc(NCCCn4ccnc4)n3n2)c1	-26.9	93.7	48.2*	-9.6	0.2	-19.4
COc1ccc(S(=O)(=O)N(C)C[C@H]2Oc3c(NS(=O)(=O)c4cn(C)cn4)cccc3C(=O)N([C@H](C)CO)C[C@@H]2C)cc1	-3.2	103.9	0.9	0.3	/	-4.3
CN(C)/N=C/c1ccc([N+](=O)[O-])cc1[N+](=O)[O-]	-9.1	89.7	59.1*	2.1	-0.8	-6.2
CNc1nc(N)c([N+](=O)[O-])c(Nc2cccc(Cl)c2)n1	-2.4	114.6	58.4*	0.8	0.2	2.4
COc1cc(C2N=C(c3ccccc3)NO2)cc(Br)c1O (stereo not given)	-43.1	91.5	64.6*	-9.7	0.1	-31.3
N#CC(C(=O)Nc1ccccc1)=C1Nc2ccccc2N1	-7.1	115.6	77.9*	-22.8	1.9	-4.8
CC(NC(=O)c1ccccc1F)c1nnc(SCC(=O)Nc2nnc(C3CC3)s2)n1C (stereo not given)	-5.8	99.8	-0.7	7.0	-0.1	0.0
COc1ccc(S(=O)(=O)N2CCCCCC2)cc1C(=O)N(C)CC(=O)Nc1ccccc1Cl	-1.3	96.7	1.9	-10.3	-0.3	-3.1
Cc1cc(C(=O)Nc2nc3ccc(Cl)cc3s2)nn1C	-10.4	100.7	-2.9	-10.4	2.8	-0.3
O=c1cc(-c2ccccc2)nc2nc(-c3ccccc3)[nH]n12	-1.9	117.2	73.7*	-0.5	-0.9	-2.1
Cc1cc(N)c(-n2cc3c(=O)n(C)c(=O)n(C)c3c2)cc1C	-147.9	109.4	55.7*	-9.4	2.6	-126.1
COc1cc(OC)cc(C(=O)OC/C(O)=C(\C#N)c2nc3ccccc3[nH]2)c1	-25.9	96.5	2.7	4.8	0.1	-10.2
COc1cccc(-c2cc3nc(-c4ccccc4)cc(N4CCCC(O)C4)n3n2)c1 (stereo not given)	i	112.7	73.8*	-16.1	0.0	i
CCOC(=O)C(Cc1ccccc1)CP(=O)(OC)[C@@H](C)NC(=O)OCc1ccccc1 (stereo not given in full)	-0.7	/	/	-3.8	/	3.4
Cc1nn(-c2cccc(Cl)c2)c(Cl)c1/C=N/NC(=O)c1cccnc1	0.6	106.7	77.8*	-5.1	4.2	-0.3
COc1cc(OC)c(OC)cc1/C=C1\CCC(C2CCCC2)C1=O (stereo not given)	-152.0	95.1	55.5*	-4.3	-0.1	-94.2
O=C(NNc1nc2ccccc2s1)Nc1ccc(F)cc1	-14.4	106.8	75.0*	7.7	3.1	-4.9
Cc1cccc(OCCN2C(=O)C(=O)c3cccc(C)c32)c1	2.4	96.6	3.8	7.4	-0.1	-0.4
O=C1CNC(=S)N1C(CO)c1ccccc1 (stereo not given)	-2.5	85.5	-0.8	-20.2	-1.5	-5.2
O=C(N/N=C/c1cccc(O)c1)c1cc(-c2ccc3c(c2)OCO3)n[nH]1	-0.9	89.5	117.0*	-6.3	0.1	-1.7
Cc1cccc(Nc2nc(N)nc(CSc3nccn3C)n2)c1	0.4	91.6	75.2*	7.4	2.4	3.4
CC(=O)N1c2ccc(S(=O)(=O)N3c4ccccc4CC3C)cc2CC1C (stereo not given)	-6.9	101.5	-0.3	-4.7	-0.9	1.8
Cc1cc(C)nc(Nc2nc(C)c3cc4c(cc3n2)OCO4)n1	-15.4	78.9	49.5*	2.1	-0.1	-11.0
CCOP(=O)(OCC)C(Nc1ccc(F)cc1)c1ccccc1 (stereo not given)	-3.5	90.3	0.1	4.2	-0.2	-0.6
SMILES	PLC-beta3 inh	Yeast superoxide	AHR act	sPLA2-III inh	HIF act	PLCg1 inh
CCOC(=O)C(Cc1cc(C(C)=O)ccc1OC(C)C)C(=O)OCC	-0.5	109.6	-0.2	-9.7	0.2	-1.8
Cc1ccc(-n2[nH]c(C)c(C=Nc3ccc(Br)cn3)c2=O)cc1	4.3	116.9	70.5*	5.5	0.4	1.7
COc1ccccc1-c1csc(C(NC(C)=O)c2cccc(F)c2)n1 (stereo not given)	-8.2	/	/	-0.2	/	-5.5
CC(O)CNc1nc2ccccc2n1-c1ncnc2sc3c(c12)CCC3 (stereo not given)	0.5	99.3	58.7*	-10.1	-0.2	0.9
CC1=NN(C(N)=S)C(=O)C1N=Nc1ccccc1 (stereo not given)	2.9	114.2	70.2*	-2.3	1.4	-1.8
O=C(NCCc1ccco1)C(=O)NCC1OCCCN1S(=O)(=O)c1cc(F)ccc1F (stereo not given)	-3.9	94.2	2.5	0.6	-0.1	3.6
CSc1ncccc1C(=O)Nc1nnc(C2CC2)s1	-5.1	98.3	60.7*	-1.8	-0.5	2.0
CC(C)(C)NC(=O)[C@@H](c1cccnc1)N(C(=O)c1ccco1)c1ccc(C(C)(C)C)cc1	-0.4	/	/	0.8	/	2.1
NC(=O)c1ccc(F)cc1	0.6	110.8	0.9	-3.5	0.1	-1.2
CN(c1ccccc1)S(=O)(=O)c1ccc(C(=O)NNC(=O)c2ccccc2)cc1	-5.0	99.2	1.4	-13.4	/	0.1
COc1ccccc1OCCn1cc(C=O)c2ccccc21	-0.8	96.0	/	-5.9	-0.8	-3.9
O=C(C(=O)N1CCC(CNS(=O)(=O)c2cccc(C(F)(F)F)c2)CC1)c1cc2ccccc2o1	-4.3	/	/	-26.4	/	-3.3
CCN(CC)C(=O)C1=C(C)N(CCCOC)C(=O)C(CC(=O)NCc2ccco2)C1 (stereo not given)	4.4	/	/	6.6	/	7.0
Cc1ccc2c(c1)[C@H]1[C@H](CO2)[C@H](c2ccccc2)[C@]2(C)C(=O)Nc3cc(F)ccc3C(=O)N12	-3.1	117.1	2.4	3.9	/	2.4
CN(NC(=O)NN(C)C(=O)c1ccccc1)C(=O)c1ccccc1	3.2	/	/	-5.1	/	4.8
CCCC(=O)NC(c1ccco1)c1cc(Cl)c2cccnc2c1O (stereo not given)	-17.6	108.1	8.1	13.4	-0.1	-16.5
Cc1ccc(/C=N/Nc2ccccn2)s1	-17.2	90.5	48.5*	-0.1	1.6	-9.8
Cn1ncc(Cl)c1C(=O)Nc1nc2ccc(Cl)cc2s1	-7.7	99.5	59.6*	-3.2	?	-8.5
CCOC(=O)c1c(C)[nH]c(C)c1S(=O)(=O)N1c2ccccc2CC1C (stereo not given)	-4.5	78.9	11.4	4.7	31.5*	3.0
CC1=NN(c2ccccc2)C(=O)C1N=Nc1ccc(N)cc1 (stereo not given)	-3.5	95.5	49.5*	16.3	-8.9	-1.8
Cn1c(Cn2c(=O)sc3ccccc32)nnc1SCC(=O)Nc1ccc2c(c1)OCO2	5.2	94.2	59.1*	-1.5	-0.2	2.0
CC(=O)c1cnc2cc(-c3ccc(Cl)cc3)nn2c1C	-48.3	94.9	71.1*	-1.4	3.8	-32.3
